Bioassay records as filed in PubChem BioAssay.
The list is not random: actives were taken first. Their share in the collection is about 4.1%.
DAX1 inh-1: inhibitors of human orphan nuclear receptor DAX1 (NR0B1). P51843. HEK293 Gal4-DAX1 luciferase reporter, luminescence. inhibition, % at 6.75 µM. actives 0.99% (n = 340,000);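 active means inhibition above the mean over all tested compounds plus 3 SD, cut at about 4.2% in these data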;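 further: inhibition shows as a rise in luminescence from relieved DAX1 repression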
Target sequence (P51843 207-470 limits assumed): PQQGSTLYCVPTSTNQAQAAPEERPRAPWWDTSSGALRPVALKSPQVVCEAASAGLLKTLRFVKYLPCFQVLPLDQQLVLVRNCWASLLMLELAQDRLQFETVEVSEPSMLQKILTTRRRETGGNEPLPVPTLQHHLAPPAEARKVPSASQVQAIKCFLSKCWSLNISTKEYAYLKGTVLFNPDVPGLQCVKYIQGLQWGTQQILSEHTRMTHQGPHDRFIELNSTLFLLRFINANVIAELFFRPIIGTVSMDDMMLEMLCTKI
hgDAF-12 ag: hgDAF-12 agonism, primary luciferase screen; HEK293 GAL4-hgDAF12 UAS-luciferase reporter, agonist luminescence; normalized to butyrate control; activation, % at 6.8 µM; actives 1.8% (n = 370,000); AID 687014;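 active means activation above a cutoff set at the mean of all screened compounds plus 3 SD, cut at about 10% in these data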
hcDAF-12 act: activators of H. contortus DAF-12 nuclear receptor; activation, % at 6.8 µM; actives 1.4% (n = 370,000); HEK293 hcDAF-12 lit1-tk-luc reporter, luminescence; 0% DMSO, 100% Δ7-dafachronic acid;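 active means activation above the mean of all tested compounds plus 3 SD, cut at about 5.5% in these data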
ssDAF-12 act: S. stercoralis DAF-12 activation, primary screen; HEK293 ssDAF-12/GRIP1 lit1-tk-luc reporter, luminescence; % of 3 µM dafachronic acid response; activation, % at 6.8 µM; actives 1% (n = 370,000);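 active means activation above the mean over all tested compounds plus 3 SD, cut at about 0.9% in these data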
DAX1 inh-2: inhibitors of DAX1 repression of SF-1 activated StAR promoter; inhibition, % at 6.8 µM; HEK293T StAR-luciferase reporter, SF-1/DAX-1 repression relief; actives 1.1% (n = 370,000);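 active means inhibition above the mean over all tested compounds plus 3 SD, cut at about 3.6% in these data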;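 further: higher inhibition means more luminescence from relief of DAX-1 repression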
Hits are given with their value.

What do the screens show for `O=C1CSc2ccccc2N1Cc1ccc(F)cc1`?
DAX1 inh-1: inactive; hgDAF-12 ag: inactive; hcDAF-12 act: inactive; ssDAF-12 act: 1.4; DAX1 inh-2: inactive

Results for NS(=O)(=O)c1ccc(NC(=O)c2ccc(Cl)c(S(=O)(=O)NCc3ccco3)c2)cc1 ?
DAX1 inh-1: inactive; hgDAF-12 ag: inactive; hcDAF-12 act: inactive; ssDAF-12 act: inactive; DAX1 inh-2: inactive

Results for NS(=O)(=O)c1ccc(NC(=O)c2ccc(-c3ccccc3)cc2)cc1 ?
hgDAF-12 ag: inactive; hcDAF-12 act: inactive; ssDAF-12 act: inactive; DAX1 inh-2: inactive

How did COc1ccc(NC(=S)c2ccc3ccccc3n2)cc1 do in these assays?
DAX1 inh-1: inactive

What do the screens show for `C/C(=N\NC(=O)c1ccc(F)cc1)c1ccc(NC(=O)Cc2ccccc2)cc1`?
DAX1 inh-1: inactive; hgDAF-12 ag: inactive; hcDAF-12 act: inactive; ssDAF-12 act: inactive; DAX1 inh-2: 4.1

How did O=C(OCc1ccccc1)N1CCC2CC1c1ccc(/C=C/CCCCl)cc12 (centres undefined) do in these assays?
hgDAF-12 ag: inactive; hcDAF-12 act: inactive; ssDAF-12 act: inactive; DAX1 inh-2: inactive

How did CCOC(=O)[C@]12CCCCC/C=C\1N(CCc1ccc(Cl)cc1)C(=O)[C@H]2CC(=O)N1CCC(c2ccccc2)CC1 do in these assays?
hgDAF-12 ag: inactive; hcDAF-12 act: inactive; ssDAF-12 act: inactive; DAX1 inh-2: inactive

Results for C[n+]1c(/C=C/c2ccc(O)cc2)ccc2ccccc21 ?
DAX1 inh-1: inactive; hgDAF-12 ag: inactive; hcDAF-12 act: inactive; ssDAF-12 act: inactive; DAX1 inh-2: inactive

How did Oc1ccccc1C1=NN(c2ccccc2)C(c2ccc(F)cc2)C1 (centres undefined) do in these assays?
DAX1 inh-1: inactive; hgDAF-12 ag: inactive; hcDAF-12 act: inactive; ssDAF-12 act: inactive; DAX1 inh-2: inactive

How did COc1ccc(OCCN(C)Cc2c(O)ccc3ccccc23)cc1 do in these assays?
DAX1 inh-1: inactive; hgDAF-12 ag: inactive; hcDAF-12 act: 6.0; ssDAF-12 act: inactive; DAX1 inh-2: inactive

What do the screens show for `Cc1ccc(O)c(NC(=O)c2onc(C)c2Cl)c1`?
DAX1 inh-1: inactive; hgDAF-12 ag: inactive; hcDAF-12 act: 6.0; ssDAF-12 act: 1.8; DAX1 inh-2: inactive

What do the screens show for `CCC1CCCCN1C(=O)CSc1nnc(-c2cccs2)o1` (centres undefined)?
DAX1 inh-1: inactive; hgDAF-12 ag: inactive; hcDAF-12 act: inactive; ssDAF-12 act: 1.0; DAX1 inh-2: inactive

How did Oc1[nH]c2ccccc2c1/C=N/c1nccs1 do in these assays?
DAX1 inh-1: inactive; hgDAF-12 ag: inactive; hcDAF-12 act: 5.7; ssDAF-12 act: inactive; DAX1 inh-2: inactive

How did O=C(Nc1nnc(C(F)(F)F)s1)c1cccnc1 do in these assays?
DAX1 inh-1: inactive; hgDAF-12 ag: inactive; hcDAF-12 act: 5.6; ssDAF-12 act: inactive; DAX1 inh-2: inactive

How did NC(=O)N/N=C/c1ccccc1OC(=O)c1cc2ccccc2oc1=O do in these assays?
DAX1 inh-1: inactive; hgDAF-12 ag: inactive; hcDAF-12 act: inactive; ssDAF-12 act: inactive; DAX1 inh-2: inactive

Results for N/C(=N\O)c1ccc(Oc2ccccc2Cl)c([N+](=O)[O-])c1 ?
DAX1 inh-1: 5.4; hgDAF-12 ag: inactive; hcDAF-12 act: inactive; ssDAF-12 act: inactive; DAX1 inh-2: inactive

Results for C[C@H](O)[C@@H]1C(=O)N2CCc3c([nH]c4c(-c5ccc6c(c5)OCO6)cccc34)[C@@H]2C[C@@H]1N(C)C(=O)Nc1ccccc1 ?
hgDAF-12 ag: inactive; hcDAF-12 act: inactive; ssDAF-12 act: inactive; DAX1 inh-2: inactive

What do the screens show for `Nc1nc(N)c(N=Nc2ccc(C(=O)O)cc2)c(N)n1`?
DAX1 inh-1: inactive; hgDAF-12 ag: inactive; hcDAF-12 act: inactive; ssDAF-12 act: inactive; DAX1 inh-2: inactive

What do the screens show for `CC(=O)Nc1ccc(-c2cc(C(=O)O)c3cc4ccccc4cc3n2)cc1`?
DAX1 inh-1: inactive; hgDAF-12 ag: inactive; hcDAF-12 act: 5.9; ssDAF-12 act: 1.8; DAX1 inh-2: inactive

How did O=C(Nc1ccc2c(c1)OCO2)c1c(Cl)nc2sccn12 do in these assays?
DAX1 inh-1: inactive; hgDAF-12 ag: inactive; hcDAF-12 act: 5.9; ssDAF-12 act: inactive; DAX1 inh-2: inactive

Results for Cc1cccc(OC(C)CCN2CCC(C(O)(c3ccccc3)c3ccccc3)CC2)c1 (centres undefined) ?
hgDAF-12 ag: inactive; hcDAF-12 act: inactive; ssDAF-12 act: inactive; DAX1 inh-2: inactive
